The source of these data is PubChem BioAssay (NCI).

The panel holds about 83,000 compounds, 20% with a hit somewhere; the sample as a whole holds those more often.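 Plates (96-well) were seeded with cells, treated with compound at one concentration, and incubated for 48 hours before percent growth was determined.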 Unmarked numbers belong to inactive results. Activity calls are given as the source filed them. How the source made its calls: active means growth percent below 10; inactive means the rest.

Among the test systems are SK-MEL-2 melanoma; EKVX NSCLC; SN12C renal; UO-31 renal; TK-10 renal; ACHN renal; CAKI-1 renal; A498 renal; CCRF-CEM leukemia; MOLT-4 leukemia; SR leukemia; OVCAR-8 ovarian; OVCAR-5 ovarian; OVCAR-4 ovarian; SK-OV-3 ovarian; IGROV1 ovarian; OVCAR-3 ovarian; HS 578T breast; NCI/ADR-RES ovarian.
Experiment in all cases: NCI-60 one-dose screen, 48 h (100 = growth as untreated, 0 = no growth, -100 = all killed)
What all share (settings): 10 µM unless noted

In the case of `COc1ccc(C2C(N)=NNC2c2cccc(O)c2)cc1` (stereo not given), the growth in the experiment on SK-MEL-2 melanoma was 87.6%; in the experiment on EKVX NSCLC, 95.5%; in the experiment with SN12C renal, 96.4%; in the experiment with UO-31 renal it was 83.7%; in the experiment with TK-10 renal, 122%; in the experiment with ACHN renal, 106%. In addition, the growth is 88.7% in the experiment on CAKI-1 renal; 126% in the experiment on A498 renal; 105% in the experiment on CCRF-CEM leukemia; 96.7% in the experiment on MOLT-4 leukemia; 81.2% in the experiment on SR leukemia; 93.8% with OVCAR-8 ovarian. Also, the growth was 107% in the experiment on OVCAR-5 ovarian; 108% with OVCAR-4 ovarian; 98.9% in the experiment on SK-OV-3 ovarian; 90.6% with IGROV1 ovarian; 106% with OVCAR-3 ovarian; 110% with HS 578T breast. Also, the growth with NCI/ADR-RES ovarian was 99.1%.

As to `O=S(=O)(Nc1ccc(-c2nc(-c3cccc(OCCN4CCOCC4)c3)c(-c3ccnc(Br)c3)[nH]2)cc1)c1ccccc1`, the growth in the experiment on SK-MEL-2 melanoma is 24.8%; in the experiment with EKVX NSCLC, 50.2%; in the experiment with SN12C renal, 51.5%; in the experiment on UO-31 renal it was 20.5%; in the experiment with TK-10 renal it was 48.2%; in the experiment with ACHN renal, 27.1%. Besides, the growth was 28.2% with CAKI-1 renal; 53% with A498 renal; 15.1% in the experiment with CCRF-CEM leukemia; 8.11% (active) with MOLT-4 leukemia; -18.7% (active) with SR leukemia; 32.3% with OVCAR-8 ovarian. Further, the growth with OVCAR-5 ovarian was 54.5%; with OVCAR-4 ovarian, 40.6%; in the experiment with SK-OV-3 ovarian it was 59.1%; in the experiment with IGROV1 ovarian, 43.7%; in the experiment with OVCAR-3 ovarian, 46.1%; in the experiment on HS 578T breast, 0.194% (active). Also, in the experiment on NCI/ADR-RES ovarian, the growth was 54.1%.

Take `CCOC(=O)c1cnn2c3ccccc3n(S(=O)(=O)c3ccc(OC)cc3)c12`: the growth with SK-MEL-2 melanoma was 66.7%; in the experiment with EKVX NSCLC it was 38.4%; in the experiment on SN12C renal, 22.2%; in the experiment with UO-31 renal it was 46.7%; in the experiment with TK-10 renal, 79.7%; with ACHN renal, 35.4%. In addition, the growth in the experiment with CAKI-1 renal was 42.3%; in the experiment on A498 renal it was -3.19% (active); in the experiment on CCRF-CEM leukemia it was 9.32% (active); with MOLT-4 leukemia it was 16.5%; in the experiment with SR leukemia it was 14%; with OVCAR-8 ovarian, 27.5%. The growth was 42.5% with OVCAR-5 ovarian; 71.4% in the experiment with OVCAR-4 ovarian; 48.2% in the experiment with SK-OV-3 ovarian; 28.6% in the experiment on IGROV1 ovarian; 0.973% (active) in the experiment on OVCAR-3 ovarian; 37.3% in the experiment on HS 578T breast. Besides, the growth in the experiment on NCI/ADR-RES ovarian is 0.145% (active).

For `O=C(Nc1ccc(Cl)cc1F)c1cc(Cl)ccc1O`, the growth with SK-MEL-2 melanoma was -28.3% (active); in the experiment with EKVX NSCLC it was 5.1% (active); in the experiment with SN12C renal, -11% (active); with UO-31 renal, -14.6% (active); with TK-10 renal it was 15.6%; in the experiment on ACHN renal, -1.72% (active). The growth in the experiment with CAKI-1 renal was 1.59% (active); with A498 renal it was -51.8% (active); with CCRF-CEM leukemia, 15.8%; with MOLT-4 leukemia, -42.4% (active); with SR leukemia it was -21.2% (active); in the experiment with OVCAR-8 ovarian, 8.56% (active). For the same compound, the growth in the experiment with OVCAR-5 ovarian was 19.7%; in the experiment on OVCAR-4 ovarian, 17.9%; in the experiment on SK-OV-3 ovarian, 9.05% (active); with IGROV1 ovarian, 8.98% (active); with OVCAR-3 ovarian, 2.51% (active); in the experiment with HS 578T breast, -13.9% (active). Besides, the growth in the experiment with NCI/ADR-RES ovarian was 3.01% (active).

For `CCOc1cccc(NC2=C(Br)C(=O)C(C)=C(C)C2=O)c1`, the growth was 95.5% in the experiment on SK-MEL-2 melanoma; 92.4% with EKVX NSCLC; 85% in the experiment with SN12C renal; 71.7% in the experiment on UO-31 renal; 155% in the experiment with TK-10 renal; 85.8% with ACHN renal. Also, the growth in the experiment on CAKI-1 renal was 96%; in the experiment on A498 renal, 109%; with CCRF-CEM leukemia, 3.35% (active); in the experiment on MOLT-4 leukemia it was 2.57% (active); in the experiment on SR leukemia, 74.7%; in the experiment with OVCAR-8 ovarian, 91.5%. The growth in the experiment on OVCAR-5 ovarian is 95.7%; in the experiment on OVCAR-4 ovarian it was 56.7%; in the experiment with SK-OV-3 ovarian it was 88%; with IGROV1 ovarian it was 58.6%; in the experiment on OVCAR-3 ovarian, 87.6%; in the experiment on HS 578T breast it was 91.2%. In addition, the growth in the experiment on NCI/ADR-RES ovarian was 96.5%.

`Cc1ccc(-c2nc(N3CCN(CC(=O)Nc4ccc(Cl)cc4)CC3)c3ccccc3n2)cc1`: the growth with SK-MEL-2 melanoma was 103%; in the experiment on EKVX NSCLC it was 85.4%; in the experiment with SN12C renal, 90.4%; with UO-31 renal it was 64.1%; in the experiment with TK-10 renal, 104%; with ACHN renal it was 98.3%. The growth in the experiment with CAKI-1 renal was 85.2%; in the experiment with A498 renal, 51.4%; in the experiment on CCRF-CEM leukemia it was 88.9%; with MOLT-4 leukemia it was 62.1%; in the experiment with SR leukemia it was 79.1%; in the experiment with OVCAR-8 ovarian it was 92.3%. In addition, the growth with OVCAR-5 ovarian is 93.9%; in the experiment with OVCAR-4 ovarian, 96.2%; in the experiment on SK-OV-3 ovarian it was 94.3%; in the experiment on IGROV1 ovarian, 96.3%; in the experiment with OVCAR-3 ovarian, 97.8%; in the experiment with HS 578T breast it was 92.6%. Also, in the experiment with NCI/ADR-RES ovarian, the growth is 84.5%.

On to `O=C1CCC/C=C\C[C@H]2C=CC(=O)/C2=C/C[C@H](CCc2cccc(C(F)(F)F)c2)O1`, for which the growth in the experiment on SK-MEL-2 melanoma is -57.2% (active); in the experiment on EKVX NSCLC, -47.6% (active); in the experiment with SN12C renal it was -37.9% (active); in the experiment on UO-31 renal it was -95.5% (active); in the experiment with TK-10 renal, -68.9% (active); with ACHN renal it was -85.1% (active). Further, the growth with CAKI-1 renal was 12.5%; in the experiment with A498 renal it was -79.7% (active); with CCRF-CEM leukemia it was 4.33% (active); with MOLT-4 leukemia, -18.6% (active); in the experiment with SR leukemia it was -4.73% (active); with OVCAR-8 ovarian it was 5.51% (active). Also, the growth with OVCAR-5 ovarian was -16.9% (active); with OVCAR-4 ovarian it was 12.8%; in the experiment on SK-OV-3 ovarian, -34.9% (active); with OVCAR-3 ovarian, -65.8% (active); in the experiment on HS 578T breast, 14.3%; in the experiment on NCI/ADR-RES ovarian it was 1.09% (active).

Take `COc1cccc(Cc2cc(-c3ccccc3)nn(CC(=O)c3ccccc3)c2=O)c1`: the growth in the experiment with SK-MEL-2 melanoma is 85.4%; in the experiment with EKVX NSCLC, 65.1%; in the experiment with SN12C renal it was 59.3%; with UO-31 renal, 65.1%; in the experiment with TK-10 renal, 72.1%; with ACHN renal it was 52%. Moreover, the growth is 59.6% with CAKI-1 renal; 52.1% in the experiment on A498 renal; 39.1% in the experiment with CCRF-CEM leukemia; 22.7% in the experiment with MOLT-4 leukemia; 0.342% (active) in the experiment on SR leukemia; 58.7% with OVCAR-8 ovarian. The growth is 96.4% in the experiment on OVCAR-5 ovarian; 69.5% in the experiment on OVCAR-4 ovarian; 89.6% with SK-OV-3 ovarian; 64.9% with OVCAR-3 ovarian; 66.9% in the experiment with HS 578T breast; 57.2% in the experiment with NCI/ADR-RES ovarian.
